Bioassay records as filed in PubChem BioAssay.
The full list was thinned out, with hits kept by preference.
Eya2 inh: qHTS Assay for Inhibitors of the Phosphatase Activity of Eya2. AID 488837, 2010. recombinant Eya2, OMFP fluorescence dephosphorylation (OMFP is methylfluorescein phosphate). Potency, µM (highest dose often 76.9 µM), inactives show at the highest dose activity, negative = inhibition, actives largely listed as inhibitors. actives 0.006% (n = 330,000). Protein phosphatase EYA2 (Homo sapiens), O00167; note: % is set by controls: 0 for no effect and ±100 for the full control effect
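Eya2 (0.2 uM) preincubated 10 min at ambient with compound, then OMFP substrate added at 50 uM; 10 min reaction in 50 mM HEPES pH 7.5, 50 mM NaCl, 5 uM MgCl2, 0.05% BSA, 1 mM DTT. Fluorescence read at Ex 485/Em 525 nm.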
USP2a block: qHTS Assay for Inhibitors of Ubiquitin-specific Protease USP2a Using CHOP2 as the Reporter. Ubiquitin carboxyl-terminal hydrolase 2 (Homo sapiens), O75604. USP2 core, Ub-CHOP2 coupled fluorogenic reporter, 485/531. Potency, µM (series often up to 38.3 µM), without a hit: at the highest dose activity change, negative = inhibition, actives largely listed as inhibitors. actives 0.01% (n = 330,000);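 note: plate controls were DMSO wells for no effect and full inhibition by NEM control for full effect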
Target sequence (O75604 whole entry, looked up): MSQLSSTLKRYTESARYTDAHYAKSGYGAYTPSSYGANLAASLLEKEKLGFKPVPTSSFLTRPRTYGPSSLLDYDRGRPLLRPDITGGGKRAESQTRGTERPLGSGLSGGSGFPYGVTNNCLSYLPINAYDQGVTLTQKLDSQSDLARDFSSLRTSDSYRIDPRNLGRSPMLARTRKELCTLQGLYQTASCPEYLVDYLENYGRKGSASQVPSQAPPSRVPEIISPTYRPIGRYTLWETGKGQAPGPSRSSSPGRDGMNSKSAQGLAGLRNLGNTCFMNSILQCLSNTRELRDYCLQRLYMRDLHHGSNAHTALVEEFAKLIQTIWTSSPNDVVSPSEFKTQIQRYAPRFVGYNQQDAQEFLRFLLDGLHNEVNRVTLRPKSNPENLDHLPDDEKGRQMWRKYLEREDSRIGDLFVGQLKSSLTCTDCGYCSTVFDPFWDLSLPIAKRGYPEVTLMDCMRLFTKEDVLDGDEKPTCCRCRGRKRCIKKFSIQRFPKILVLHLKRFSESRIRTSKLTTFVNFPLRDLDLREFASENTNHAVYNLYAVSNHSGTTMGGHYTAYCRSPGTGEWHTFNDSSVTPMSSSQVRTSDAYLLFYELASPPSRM
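USP2 core (10nM final) preincubated 30min RT with compound in 20mM Tris-HCl pH 8.0, 2mM CaCl2, 2mM beta-mercaptoethanol, 0.05% CHAPS; 25nM Ub-CHOP2 plus 25nM reporter substrate added, fluorescence (Ex485/Em531) read after 60min.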
GALK inhibitor: qHTS Assay for Inhibitors of Human Galactokinase (GALK); Purified GALK, Kinase-Glo residual ATP luminescence; Potency, µM (top dose mostly 57.5 µM), for the others: top-dose activity change, negative = inhibition, hits mostly inhibitors; actives 0.007% (n = 270,000); note: % is set by controls: 0 for no effect and ±100 for the full control effect
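Human GALK (5 nM) with 35 uM ATP and 100 uM galactose in 20 mM HEPES pH 8.0, 5 mM MgCl2, 60 mM NaCl, 1 mM DTT, 0.01% BSA. After 1 h at room temperature, leftover ATP was read by Kinase-Glo Plus luminescence.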
ClpP mod: qHTS Assay for Activators of ClpP; ATP-dependent Clp protease proteolytic subunit (Bacillus subtilis (strain 168)), P80244; purified B. subtilis ClpP, FRET peptide cleavage, 20 min; Potency, µM (top dose mostly 57.5 µM), without a hit: at the highest dose activity change, negative = active; actives 1.9% (n = 340,000); active = well fitted falling curve with a large enough effect; inconclusive = small, poorly fitted or top-dose-only effect; inactive = no such curve, though single readings can be large or run the other way; note: the source files actives as falling curves though it sought activators and does not explain the sign; nearly all actives have a fitted effect of over 65% in size
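ClpP 10 microg/mL final, pH 8 Tris/KCl buffer with BSA, glycerol, Tween-20; compound pinned in; FRET-FV substrate; RT 20 min; Ex320/Em430; ΔFRET vs ADEP 5.8 microM, DMSO, no enzyme.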
Numbers without * were called inactive; u = inconclusive; x = not tested or not shown; [ ] = another dose, or the depositor's remark. Unless noted, calls come from the whole dose curve; as a rule, active = well fitted inhibition curve with a large enough effect; inconclusive = small, poorly fitted or top-dose-only effect, or effect the other way; inactive = flat fitted curve, though single readings scatter. Potency is the fitted concentration of half-maximal effect.

SMILES	Eya2 inh	USP2a block	GALK inhibitor	ClpP mod
CCCC1(c2ccccc2)NC(=O)N(CC(=O)Nc2ccc3c(c2)OCCO3)C1=O (stereo not given)	1.7%	1.0%	x	-1.6%
CC(=O)Nc1ccc(S(=O)(=O)N2CCN(CC(O)COc3ccc4ccccc4c3)CC2)cc1 (stereo not given)	-10.7%	3.9%	-2.2%	0.7%
CCOC(=O)c1sc(C)c2c1NC(C)(c1cccs1)NC2=O (stereo not given)	10.8%	0.0%	-0.8%	28.2µM*
Cc1nn(C)c2c1c(-c1ccccc1)cc(=O)n2Cc1ccccc1F	x	x	x	28.2µM*
Oc1ccccc1C=Nc1ccccc1-c1nc2ccccc2[nH]1	1.9%	2.1%	-0.4%	28.2µM*
CC1CCC2(CC1)NC(=O)N(CC(=O)c1ccc[nH]1)C2=O (stereo not given)	-19.5%	2.6%	-2.7%	28.2µM*
COc1ccc2nc(C)c(C(N)=O)cc2c1	-18.3%	4.1%	-1.8%	4.2%
c1ccc(Cc2c(-c3ccccc3)nc3c4ccccc4ccn23)cc1	x	x	x	31.6µM*
COc1ccc2c(COC(=O)c3ccc(C)c(S(=O)(=O)N4CCOCC4)c3)cc(=O)oc2c1	x	x	x	25.1µM*
COc1ccc(NC(=O)c2cc(-c3ccc(C)o3)nc3ccccc23)cc1OC	-11.1%	1.1%	2.9%	3.55µM*
CC1=Nc2ncnn2C(c2ccccc2)/C1=N\O (stereo not given)	-2.0%	0.3%	0.6%	4.9%
CCOC(=O)N1CCN(CC(=O)Nc2ccc(Oc3ccccc3)cc2)CC1	-23.9%	-0.7%	-2.3%	28.2µM*
CCOC(=O)c1oc2ccc(OC)cc2c1NC(=O)CN1CCN(C)CC1	5.6%	0.4%	-2.0%	15.8µM*
CCOC(=O)c1ccccc1NC(=O)c1ccccc1SC	-0.6%	-4.8%	-4.1%	-0.9%
CCOC(=O)c1[nH]c2ccccc2c1NC(=O)CCN1CCN(C(=O)OCC)CC1	-4.4%	0.8%	0.7%	22.4µM*
Cc1cc(C)c(C)c(C(=O)C2OC(=O)C(C)(C)C(=O)C2(C)C)c1C (stereo not given)	5.7%	-0.5%	1.4%	-0.6%
O=C(CN1CCCC1c1ccc2c(c1)OCCO2)NC(=O)Nc1ccccc1F (stereo not given)	u	-0.5%	x	-1.8%
O=C(NNC1CC(c2ccccc2)=NN1C(=O)c1ccccc1)c1ccccc1 (stereo not given)	2.0%	-1.1%	-0.9%	2.1%
CCOC(=O)c1[nH]c2ccc(OC)cc2c1NC(=O)C(C)N1CCC2(CC1)OCCO2 (stereo not given)	-1.2%	-1.9%	3.4%	x
CCN1C(=O)C(CC(=O)NC)N(NC(=O)c2ccccc2)C1=S (stereo not given)	12.4%	0.2%	4.5%	25.1µM*
CCN(CC)C(=S)SCC(=O)c1ccccc1	-12.6%	0.0%	x	6.2%
Cc1ccc(-c2cc(C(=O)NCc3ccccn3)c3ccccc3n2)cc1	-4.5%	-1.0%	-0.8%	14.1µM*
O=c1c2c(nc3cc(-c4ccc(Br)cc4)[nH]n13)CCCC2	1.0%	4.3%	1.6%	x
c1ccc(Nc2cccc3ccccc23)cc1	2.2%	3.1%	x	3.8%
N#CCC(=O)Nc1sc2c(c1C(N)=O)CCCC2	-15.6%	-1.5%	-0.5%	-0.8%
SMILES	Eya2 inh	USP2a block	GALK inhibitor	ClpP mod
Cc1ccc(CNc2nc3c([nH]2)c(=O)n(C)c(=O)n3C)cc1	1.6%	5.3%	4.8%	20µM*
CCN(CC)CCN1C(=O)c2ccccc2NC1c1ccc(Br)cc1 (stereo not given)	-11.5%	-1.9%	-0.9%	x
CCOc1ccc(C(C(=O)NC2CCCCC2)N(C(=O)c2ccccn2)c2cccnc2)cc1 (stereo not given)	2.5%	1.0%	0.5%	x
Cc1ccc(C2Nc3ccccc3C(=O)N2Cc2ccco2)cc1 (stereo not given)	4.1%	3.3%	3.5%	25.1µM*
O=C(/C=C/c1ccccc1)OCC(=O)c1ccc[nH]1	1.6%	-0.1%	x	x
O=C1CSC(c2cccnc2)N1C1CCCCC1 (stereo not given)	16.5%	1.2%	-2.2%	1.1%
O=C(COc1ccc(Cl)cc1)NCC(c1cccs1)S(=O)(=O)c1ccc(F)cc1 (stereo not given)	x	x	x	-1.2%
COc1ccc(CN2CCCN(C)CC2)c(OC)c1C	0.9%	0.8%	5.6%	x
COc1ccc(/C=C/C(=O)OCC(=O)c2ccccc2F)cc1	3.9%	0.4%	x	-2.5%
CCc1cc2c3c(c(=O)oc2cc1O)CCCC3	-2.0%	0.9%	-0.2%	10µM*
CCC1CCCN1Cn1cnc2c([nH]c3ccc(Cl)cc32)c1=O (stereo not given)	-3.5%	5.2%	x	-29.8%
COc1ccc2c(c1)C(=O)N1[C@H]3c4cc(Cl)ccc4OC[C@@H]3[C@H](c3ccccc3)[C@]1(C)C(=O)N2	-25.7%	1.7%	x	17.8µM*
COc1ccc(OC)c(/C=N/NC(=O)CCCC(=O)Nc2cccc(Br)c2)c1	16.1%	-7.9%	2.8%	25.1µM*
Cc1ccc2nc(-c3cccc(N)c3)oc2c1	-14.9%	0.2%	-0.5%	14.1µM*
COc1ccc(-c2ccc(-c3nnn(CC(=O)N4CCOCC4)n3)cc2)cc1	2.8%	0.2%	-0.7%	15.8µM*
Cc1cc(C)c2cc(C#N)c(NCCOC(=O)c3ccccc3C)nc2c1	-2.0%	2.5%	-2.1%	28.2µM*
O=C(Nc1ccccc1C(=O)NCc1ccco1)NC1CCCCC1	-7.6%	2.0%	-6.2%	20µM*
CCN(CC)S(=O)(=O)c1ccc2nc(CCl)[nH]c2c1	-4.3%	1.3%	8.4%	14.1µM*
COC(=O)C1=C(C)N(CCC2=CCCCC2)C(=O)C1	5.0%	2.7%	-0.4%	-0.7%
Cc1ccc(S(=O)(=O)N2CCCCC2CCNC(=O)C(=O)NCc2ccco2)cc1 (stereo not given)	4.5%	0.1%	x	x
Fc1cccc(-c2cc3nc(-c4ccccc4)cc(N4CCC5(CC4)OCCO5)n3n2)c1	-7.3%	-0.6%	-0.2%	u
Fc1cccc(-c2cc3nc4c(c(N5CCC6(CC5)OCCO6)n3n2)CCCC4)c1	-5.0%	-0.9%	-1.1%	28.2µM*
Clc1ccc(-n2nnnc2-c2cnc(-c3ccncc3)nc2-c2cccs2)cc1	-1.1%	-1.9%	0.4%	-6.7%
CCN(CC)CCN1C(=O)c2ccccc2NC1c1ccc(C)cc1 (stereo not given)	-9.5%	-3.0%	-1.4%	31.6µM*
CCC(=O)N1CCc2cc(Br)cc(S(=O)(=O)N3CCC(C(=O)N(CC)CC)CC3)c21	x	x	x	-4.4%
Cc1ccc(Cl)cc1NC(=O)CCS(=O)(=O)c1cccc2nonc12	6.8%	0.9%	-2.2%	x
CCCCc1c(C)c2ccc(OC)c(/C(C)=N\O)c2oc1=O	1.9%	0.4%	-2.4%	8.91µM*
N#Cc1c(-c2ccccc2)nc(N2CCN(Cc3ccccc3)CC2)[nH]c1=O	-3.7%	-0.3%	x	x
